Assay outcomes: PubChem BioAssay, National Center for Advancing Translational Sciences (NCATS)
Rows were chosen to be rich in hits. Some 0.95% of all compounds tested hit in one or more screens of this group.
RE007 growth inh – less growth of the S. pombe RE007 Vpr strain; S. pombe RE007 Vpr strain, BacTiter-Glo ATP luminescence, 24 h; Potency, µM (series often up to 92.2 µM), inactives show at the highest dose activity change, negative = less growth, actives largely listed as inhibitors; hit rate 0.21% among 360,000; active means well fitted falling curve with a large enough effect; inconclusive means small, poorly fitted or top-dose-only effect; inactive means no such curve, though single readings can be large or run the other way; further: nearly all actives have a fitted effect of over 50% in size
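Fission yeast RE007 carrying one integrated HIV-1 vpr copy, seeded at OD 0.01 in PMG+AL medium with 23 nL pinned compound. Grown 24 h at 30 degrees; viability read by BacTiter-Glo luminescence after 5 min.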
LmPK inhibitor – LmPK (Leishmania mexicana) enzyme inhibition | Potency, µM (top dose mostly 57.5 µM), for inactives: at the highest dose activity change, negative = inhibition, most hits filed as inhibitors | purified LmPK, Kinase-Glo ATP luminescence, 1 h | hit rate 0.37% among 290,000
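Screened at intermediate enzyme activity to detect both inhibitors and activators: LmPK at 0.1 nM, with a 0.5 nM enzyme column as activation reference. PEP 0.5 mM, ADP 0.1 mM; ATP detected by luminescence after 1 h.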
Giardia FBPA inh-1 – blocks Giardia fructose-bisphosphate aldolase activity. hit rate 0.71% among 290,000. AID 2451. Potency, µM (series often up to 59.6 µM), inactives show at the highest dose activity, negative = inhibition, hits mostly inhibitors. purified Giardia FBPA. A8B2U2; further: nearly all actives have a fitted effect of over 55% in size
Target sequence (A8B2U2 whole entry, looked up): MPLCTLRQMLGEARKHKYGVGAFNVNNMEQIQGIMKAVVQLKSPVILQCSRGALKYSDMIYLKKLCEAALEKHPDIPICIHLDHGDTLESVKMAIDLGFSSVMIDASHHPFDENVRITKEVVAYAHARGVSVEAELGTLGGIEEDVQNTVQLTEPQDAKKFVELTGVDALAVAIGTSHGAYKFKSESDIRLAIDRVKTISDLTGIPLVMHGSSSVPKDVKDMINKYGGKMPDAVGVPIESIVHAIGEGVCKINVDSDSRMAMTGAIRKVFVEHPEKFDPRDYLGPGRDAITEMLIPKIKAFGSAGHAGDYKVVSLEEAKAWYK
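Giardia FBPA (40 nM reagent) was preincubated 10 min at RT with compound (up to 57.5 uM final), then substrate plus GAPDH/TPI/NAD/arsenate coupling system with diaphorase/resazurin was added; resorufin fluorescence (525/598 nm) was read after 20 min.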
TbPYK inhibitor – blocks Trypanosoma brucei pyruvate kinase. hit rate 0.12% among 410,000. AID 624173. Q57TT1. TbPYK enzyme, Kinase-Glo Plus ATP luminescence, 45 min. Potency, µM (highest dose often 76.8 µM), without a hit: at the top dose activity, negative = inhibition, hits mostly inhibitors; further: nearly all actives have a fitted effect of over 50% in size
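Enzyme and substrate buffer are dispensed first and compound is pin-transferred. ADP at 130 uM final then starts the reaction, which runs 45 min at room temperature. Detection reagent is added for 10 min before luminescence is imaged.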
Giardia growth – inhibitors of Giardia lamblia growth; hit rate 5% among 1,500; Giardia lamblia trophozoite growth inhibition; shares compounds with Giardia FBPA inh-1; Potency, µM (titrated, usually from 57.5 µM), inactives show at the highest dose activity change, negative = inhibition, most hits filed as inhibitors;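 further: trophozoites exposed to compound for 48 h at 37 °C; nearly all actives have a fitted effect of over 70% in size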
Mammal cell tox – mammalian cytotoxicity of Giardia aldolase inhibitor hits; shares compounds with Giardia FBPA inh-1; Potency, µM (series often up to 57.5 µM), for the others: at the top dose viability change, negative = toxicity, most hits filed as inhibitors; mammalian cell viability counter-screen, qHTS; hit rate 4% among 1,500;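 further: Chinese hamster ovary cells used as mammalian cytotoxicity surrogate; viability measured as cellular ATP by luminescence; compound exposure lasted 48 h before reading; nearly all actives have a fitted effect of over 60% in size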
Giardia FBPA inh-2 – confirmation of Giardia fructose-bisphosphate aldolase inhibitors. shares compounds with Giardia FBPA inh-1. purified Giardia aldolase enzyme activity, qHTS. Potency, µM (doses to about 57.5 µM), for the others: top-dose activity change, negative = inhibition, actives largely listed as inhibitors. hit rate 5% among 1,500. AID 2787; further: nearly all actives have a fitted effect of over 45% in size
Rabbit aldolase – blocks rabbit muscle aldolase in Giardia aldolase selectivity test; shares compounds with Giardia FBPA inh-1; Rabbit muscle FBPA enzyme inhibition, selectivity counter-screen; Potency, µM (top dose mostly 57.5 µM), for the others: top-dose activity, negative = inhibition, hits mostly inhibitors; hit rate 4% among 1,500; AID 2794; further: nearly all actives have a fitted effect of over 60% in size
GAPDH counter – GAPDH inhibition flagged for Giardia aldolase hits; shares compounds with Giardia FBPA inh-1; GAPDH coupling enzyme counterscreen, biochemical, qHTS; hit rate 6% among 1,500; AID 2795; Potency, µM (titrated, usually from 57.5 µM), for the others: top-dose activity change, negative = inhibition, hits mostly inhibitors; further: nearly all actives have a fitted effect of over 55% in size
* = called active by the depositor; [ ] = remark or other dose. Unless noted, the call rests on the fitted dose curve; in most records, active means well fitted curve in the direction sought with a large enough effect; inconclusive means small, poorly fitted or top-dose-only effect, or another doubt; inactive means no such curve, though single readings can be large; an effect the other way counts as inactive or inconclusive. On the % scale 0 is the no-effect control and ±100 the full control effect; potency means the concentration at half of the fitted maximal effect.

For CCCn1nnc(NC(=S)NC(=O)c2cccs2)n1 the results were RE007 growth inh -24.1%, LmPK inhibitor inconclusive, Giardia FBPA inh-1 5µM*, TbPYK inhibitor 2.8%, Giardia growth inconclusive, Mammal cell tox -2.3%, Giardia FBPA inh-2 7.5%, Rabbit aldolase 5.1% and GAPDH counter 12.9%.
`O=[N+]([O-])c1cc(Cl)ccc1-c1nc(-c2ccncc2)no1` gave RE007 growth inh 1.2%, LmPK inhibitor 0.1%, Giardia FBPA inh-1 2.4% and TbPYK inhibitor 0.7%.
CCOC(=O)[C@]12CCCC=C1N(Cc1cccc3ccccc13)C(=O)[C@H](CC(=O)NCCCCc1ccccc1)C2 was read as RE007 growth inh 0.7% and TbPYK inhibitor 1.0%.
Screening COC(=O)c1ccc(C(=O)OC)nc1 returned RE007 growth inh 12.8%, LmPK inhibitor 1.3%, Giardia FBPA inh-1 0.6% and TbPYK inhibitor 11.7%.
Screening CCOC(=O)N1CCN(CCC(=O)Nc2ccc(C)cc2)CC1 returned RE007 growth inh -4.0%, LmPK inhibitor 2.0%, Giardia FBPA inh-1 4.4% and TbPYK inhibitor 2.1%.
For COC(=O)[C@@H]1C[C@@H]2CC[C@@H](O)C[C@@H]2N1CC1CCCCC1 the results were Giardia FBPA inh-1 -0.4%.
Screening Nn1cnnc1N/N=C/c1cccc(Cl)c1Cl returned RE007 growth inh -14.8%, LmPK inhibitor -9.9%, Giardia FBPA inh-1 inconclusive, TbPYK inhibitor -8.3%, Giardia growth -3.8%[38.3 µM], Mammal cell tox -6.8%, Giardia FBPA inh-2 9.19µM*, Rabbit aldolase 11.6µM* and GAPDH counter 14.6µM*.
`O=C(N/N=C/c1ccccn1)c1ccc([N+](=O)[O-])cc1` gave RE007 growth inh -14.4%, LmPK inhibitor -2.3%, Giardia FBPA inh-1 inconclusive and TbPYK inhibitor 1.4%.
Screening CC(=O)N1CCN(Cc2nc3cc(NC(=O)COc4cccc(C)c4)ccc3n2C)CC1 returned RE007 growth inh -10.3%, LmPK inhibitor -0.7%, Giardia FBPA inh-1 20µM*, TbPYK inhibitor 0.0%, Giardia growth inconclusive, Mammal cell tox 4.5%, Giardia FBPA inh-2 -8.3%, Rabbit aldolase 10.8% and GAPDH counter 3.3%.
`Cc1ccc(C(=O)N/N=C\c2ccc(-c3ccc([N+](=O)[O-])cc3)o2)cn1` gave RE007 growth inh 0.2%, LmPK inhibitor 3.8%, Giardia FBPA inh-1 3.0% and TbPYK inhibitor -5.0%.
Screening CC(C)CNC(C(=O)Nc1ccc([N+](=O)[O-])cc1Br)c1ccccc1 (stereo unspecified) returned RE007 growth inh -6.1%, LmPK inhibitor 0.3%, Giardia FBPA inh-1 inconclusive and TbPYK inhibitor 4.3%.
Screening Cc1ccc(C(=O)N/N=C\c2ccccn2)cn1 returned RE007 growth inh 20.8%, LmPK inhibitor -0.9%, Giardia FBPA inh-1 7.92µM*, TbPYK inhibitor 1.7%, Giardia growth -10.5%[38.3 µM], Mammal cell tox -7.8%, Giardia FBPA inh-2 5.8%, Rabbit aldolase 4.1% and GAPDH counter -8.1%.
Cc1cccnc1NC(=O)CNC(=O)c1cccs1 was read as RE007 growth inh -12.0% and TbPYK inhibitor -2.1%.
